Experimental data reported in the supplement of paper PMC4466140.

B1: unnamed (peptide)
chain: YRRKSIPFAPHQITA

What follows are binders tested against ScBbc1 (assay: SPOT peptide array binding signal intensity (averaged, normalized) (arbitrary units (background-subtracted, floor 0; scale differs between SH3 domains)); higher = stronger binding of the SH3 domain to the peptide).
Protocol: (§1)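 GST-tagged SH3 domains from S. cerevisiae (Sc), A. gossypii (Ag), C. albicans (Ca) and S. pombe (Sp) were incubated at 10 ug/ml overnight at 4 C on cellulose SPOT membranes carrying 292 synthetic 15-mer peptides mined from the S. cerevisiae proteome (cysteines replaced by serines). Binding was detected with anti-GST antibody, HRP secondary and chemiluminescence, quantified with Genespotter, and reported as normalized spot intensities averaged over biological replicates.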

Binder	SPOT peptide array binding signal intensity
B1	9.25

These binders were tested against ScBem1-D1 in the same assay as above.
Protocol: as §1

Binder	SPOT peptide array binding signal intensity
B1	29.5

Each binder was assayed against ScBzz1-D1 in the same assay as above.
Protocol: as §1

Binder	SPOT peptide array binding signal intensity
B1	66

What follows are binders tested against ScBzz1-D2 in the same assay as above.
Protocol: as §1

Binder	SPOT peptide array binding signal intensity
B1	90

Each binder was assayed against ScCyk3 in the same assay as above.
Protocol: as §1

Binder	SPOT peptide array binding signal intensity
B1	10

The binders below were run against ScFus1 in the same assay as above.
Protocol: as §1

Binder	SPOT peptide array binding signal intensity
B1	89

What follows are binders tested against ScHof1 in the same assay as above.
Protocol: as §1

Binder	SPOT peptide array binding signal intensity
B1	3.5

Each binder was assayed against ScHse1 in the same assay as above.
Protocol: as §1

Binder	SPOT peptide array binding signal intensity
B1	380

Each binder was assayed against ScLsb1 in the same assay as above.
Protocol: as §1

Binder	SPOT peptide array binding signal intensity
B1	0.25

The binders below were run against ScLsb2 in the same assay as above.
Protocol: as §1

Binder	SPOT peptide array binding signal intensity
B1	25

The binders below were run against ScLsb3 in the same assay as above.
Protocol: as §1

Binder	SPOT peptide array binding signal intensity
B1	20

These binders were tested against ScLsb4 in the same assay as above.
Protocol: as §1

Binder	SPOT peptide array binding signal intensity
B1	6

These binders were tested against ScMyo3 in the same assay as above.
Protocol: as §1

Binder	SPOT peptide array binding signal intensity
B1	0.5

These binders were tested against ScMyo5 in the same assay as above.
Protocol: as §1

Binder	SPOT peptide array binding signal intensity
B1	6

What follows are binders tested against ScNbp2 in the same assay as above.
Protocol: as §1

Binder	SPOT peptide array binding signal intensity
B1	160

The binders below were run against ScPex13 in the same assay as above.
Protocol: as §1

Binder	SPOT peptide array binding signal intensity
B1	185

Each binder was assayed against ScRvs167 in the same assay as above.
Protocol: as §1

Binder	SPOT peptide array binding signal intensity
B1	33.3

The binders below were run against ScSho1 in the same assay as above.
Protocol: as §1

Binder	SPOT peptide array binding signal intensity
B1	145

The binders below were run against ScSla1-D1-D2 in the same assay as above.
Protocol: as §1

Binder	SPOT peptide array binding signal intensity
B1	166

Each binder was assayed against ScSla1-D3 in the same assay as above.
Protocol: as §1

Binder	SPOT peptide array binding signal intensity
B1	4.25

The binders below were run against SpAbp1-D1 in the same assay as above.
Protocol: as §1

Binder	SPOT peptide array binding signal intensity
B1	99

The binders below were run against SpBbc1 in the same assay as above.
Protocol: as §1

Binder	SPOT peptide array binding signal intensity
B1	2

What follows are binders tested against SpBzz1-D1 in the same assay as above.
Protocol: as §1

Binder	SPOT peptide array binding signal intensity
B1	189

The binders below were run against SpBzz1-D2 in the same assay as above.
Protocol: as §1

Binder	SPOT peptide array binding signal intensity
B1	0.5

These binders were tested against SpCyk3 in the same assay as above.
Protocol: as §1

Binder	SPOT peptide array binding signal intensity
B1	≤ 0

Each binder was assayed against SpHof1 in the same assay as above.
Protocol: as §1

Binder	SPOT peptide array binding signal intensity
B1	25.8

Each binder was assayed against SpHof1-2 in the same assay as above.
Protocol: as §1

Binder	SPOT peptide array binding signal intensity
B1	1.5

Each binder was assayed against SpHof1-3 in the same assay as above.
Protocol: as §1

Binder	SPOT peptide array binding signal intensity
B1	106

These binders were tested against SpHse1 in the same assay as above.
Protocol: as §1

Binder	SPOT peptide array binding signal intensity
B1	88.2

Each binder was assayed against SpLsb1 in the same assay as above.
Protocol: as §1

Binder	SPOT peptide array binding signal intensity
B1	4.5

Each binder was assayed against SpLsb4 in the same assay as above.
Protocol: as §1

Binder	SPOT peptide array binding signal intensity
B1	48

The binders below were run against SpMyo1 in the same assay as above.
Protocol: as §1

Binder	SPOT peptide array binding signal intensity
B1	5.5

The binders below were run against SpNbp2 in the same assay as above.
Protocol: as §1

Binder	SPOT peptide array binding signal intensity
B1	64

Each binder was assayed against SpPex13 in the same assay as above.
Protocol: as §1

Binder	SPOT peptide array binding signal intensity
B1	19

Each binder was assayed against SpRvs167 in the same assay as above.
Protocol: as §1

Binder	SPOT peptide array binding signal intensity
B1	6.33

These binders were tested against SpSla1-D1-D2 in the same assay as above.
Protocol: as §1

Binder	SPOT peptide array binding signal intensity
B1	≤ 0

The binders below were run against SpSla1-D3 in the same assay as above.
Protocol: as §1

Binder	SPOT peptide array binding signal intensity
B1	11
